Reference: PubChem BioAssay (NCATS)
Inconclusive results are not listed. Where a call stands in place of a potency, no number is given. Unmarked numbers belong to inactive results. Calls of active or inactive are those of the source. Calls follow the shape of the dose curve; as a rule, active = well fitted curve in the direction sought with a large enough effect; inconclusive = small, poorly fitted or top-dose-only effect, or another doubt; inactive = no such curve, though single readings can be large; an effect the other way counts as inactive or inconclusive.

What was measured:
[1] = P-glycoprotein substrates identified in KB-3-1 adenocarcinoma cell line, qHTS therapeutic library screen (AID 1346986); also: nearly all actives have a fitted effect of over 60% in size
Summary of the method: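 Dose-response cytotoxicity, KB-3-1 vs P-gp-high KB-8-5-11, no colchicine in assay medium. Read: CellTiter-Glo at 72 h.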

[2] = P-glycoprotein substrates identified in KB-8-5-11 adenocarcinoma cell line, qHTS therapeutic library screen (AID 1346987); also: nearly all actives have a fitted effect of over 65% in size; as to activity change, negative = cytotoxicity: series mostly up to about 44 µM
Summary of the method: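 In this qHTS, P-gp-rich KB-8-5-11 cells received library compounds across a concentration range. Viability was quantified by luminescence after 72 h at 37 degree C.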

Structure (SMILES): COC(=O)C1=COC(OC2OC(CO)C(O)C(O)C2O)C2C(COC(=O)/C=C/c3ccc(O)cc3)C(O)C(O)C12 (stereo unspecified)
- Potency [1]: inactive
- Potency [2]: inactive

Structure (SMILES): O=C(/C=C/c1ccc(O)cc1)OC[C@H]1O[C@@H](O/C(=C\c2ccccc2)C(=O)O)[C@H](O)[C@@H](O)[C@@H]1O
- Potency [1]: inactive
- Potency [2]: inactive

Structure (SMILES): CCC12CCCN3CCc4c(n(c5ccccc45)C(O)C1)C32 (stereo unspecified)
- Potency [1]: inactive
- Potency [2]: inactive

Structure (SMILES): C[C@H]1[C@H](C)CC[C@]2(C(=O)OC3OC(CO)C(O)C(O)C3O)CC[C@]3(C(=O)O)C(=CCC4[C@@]5(C)CC[C@H](O[C@@H]6O[C@@H](C)[C@H](OC7OC(CO)C(O)C(O)C7O)[C@@H](O)[C@H]6O)C(C)(C)C5CC[C@]43C)[C@H]12 (stereo partly specified)
- outcome [1]: inactive [at 9.29 µM]
- activity change, negative = cytotoxicity [2]: -1.84% [at 9.29 µM]

Structure (SMILES): C[C@@H]1O[C@@H](O[C@H]2[C@H](OC(=O)[C@]34CCC(C)(C)C[C@H]3C3=CCC5[C@@]6(C)CC[C@H](O[C@@H]7O[C@H](CO[C@@H]8OC[C@H](O)[C@H](O)[C@H]8O)[C@@H](O)[C@H](O)[C@H]7O)C(C)(C)C6CC[C@@]5(C)[C@]3(C)C[C@H]4O)OC[C@@H](O)[C@@H]2O)[C@H](O)[C@H](O[C@@H]2OC[C@](O)(CO)[C@H]2O)[C@H]1O[C@@H]1OC[C@H](O)[C@H](O[C@@H]2OC[C@@H](O)[C@H](O)[C@H]2O)[C@H]1O (stereo partly specified)
- activity change, negative = cytotoxicity [2]: 5.27% [at 9.29 µM]

Structure (SMILES): C[C@@H]1O[C@@H](O[C@H]2[C@H](O)[C@@H](O[C@@H]3O[C@H](CO)[C@H](O)[C@H](O)[C@H]3O)[C@H](O[C@H]3CC[C@@]4(C)C(CC[C@]5(C)C4CC=C4[C@@H]6CC(C)(C)CC[C@]6(C(=O)O[C@@H]6O[C@H](CO)[C@@H](O)[C@H](O)[C@H]6O)CC[C@]45C)C3(C)C)O[C@@H]2C(=O)O)[C@H](O)[C@H](O)[C@H]1O (stereo partly specified)
- activity change, negative = cytotoxicity [2]: 2.63% [at 9.29 µM]

Structure (SMILES): COC(=O)[C@]1(C)CCC[C@@]2(C)C(=O)CC[C@H]3C(=O)C=C(CC[C@@H]21)C3O (stereo partly specified)
- Potency [2]: inactive

Structure (SMILES): COCCCc1sc(-c2ccccc2)nc1C(=O)Nc1ccccc1-c1nc2cc(CN3CCCC3)cnc2s1
- Potency [2]: inactive

Structure (SMILES): CC1=CC23[C@H](C=C(C(=O)O)[C@@H]2COC(=O)[C@]3(O)CO)[C@@H]1C (stereo partly specified)
- Potency [2]: inactive

Structure (SMILES): CCOc1nc2c(N)ncnc2n1CC
- Potency [2]: inactive

Structure (SMILES): CC[C@@H]1[C@H]2CCCCN3C(=O)C[C@H]([C@@H]4[C@H]1OC(=O)[C@H]4C)[C@@H]23
- Potency [2]: inactive

Structure (SMILES): COc1ccc(C(=O)CC(=O)O)c2c1C=CC(C)(C)O2
- Potency [2]: inactive

Structure (SMILES): COC(O)(CC(C)C)C1Oc2cc(C)[nH]c(=O)c2O1 (stereo unspecified)
- Potency [2]: inactive

Structure (SMILES): CCCCC(=O)N1c2ccccc2NC2=C(C(=O)CCC2)C1c1ccccc1Cl (stereo unspecified)
- Potency [2]: inactive

Structure (SMILES): Cc1c(NC(=O)N2CCOCC2)ccc2c1c1ccccc1n2C(C)C
- Potency [2]: inactive

Structure (SMILES): CC1OC(OC2C(OC3C(O[C@H]4CC[C@@]5(C)C(CC[C@]6(C)C5CC=C5C7CC(C)(C)CC(O)[C@]7(C)CC[C@]56C)C4(C)C)OC(C(=O)O)C(O)C3O)OCC(O)C2O)C(O)C(O)C1O (stereo partly specified)
- outcome [2]: inactive [at 9.29 µM]

Structure (SMILES): C[C@H]1[C@H](C)CC[C@]2(C(=O)O)CC[C@]3(C(=O)O)C(=CCC4[C@@]5(C)CC[C@H](O[C@@H]6O[C@@H](C)[C@H](O)[C@@H](O)[C@H]6O)C(C)(C)C5CC[C@]43C)[C@H]12 (stereo partly specified)
- Potency [2]: inactive

Structure (SMILES): CC1=C[C@@H]2[C@H]3[C@@H]4O[C@@](C)(CC[C@H]4O)[C@H]3CC(=O)[C@]23C(=O)N[C@@H](CC(C)C)[C@@H]3[C@@H]1C
- Potency [2]: inactive

Structure (SMILES): C[C@@H]1O[C@@H](OC2C(CO)OC(OCC3OC(OC(=O)[C@]45CCC(C)(C)CC4C4=CCC6[C@@]7(C)CC[C@@H](O)[C@](C)(C(=O)O)C7CC[C@@]6(C)[C@]4(C)CC5)C(O)C(O)C3O)C(O)C2O)[C@H](O)[C@H](O)[C@H]1O (stereo partly specified)
- activity change, negative = cytotoxicity [2]: 5.62% [at 9.29 µM]

Structure (SMILES): CC(CCO)CCC1C2(C)CCCC(C)(C)C2CC[C@@]1(C)O (stereo partly specified)
- Potency [2]: inactive

Structure (SMILES): C[C@]12CC[C@@H]3c4ccc(O)cc4CC[C@H]3[C@@H]1C[C@@H](O[C@@H]1O[C@H](C(=O)O)[C@@H](O)[C@H](O)[C@H]1O)[C@@H]2O
- Potency [2]: inactive

Structure (SMILES): O=C(Cc1ccc(Cl)cc1)Nc1cnccc1C(=O)O
- Potency [2]: inactive

Structure (SMILES): CC(=O)NC1C(OC2CCC3(C)C(CCC4(C)C3CC=C3C5CC(C)(C)CCC5(C(=O)O)C(O)CC34C)C2(C)C)OC(CO)C(O)C1O (stereo unspecified)
- Potency [2]: inactive

Structure (SMILES): CC1(C)CC[C@]2(C(=O)O)CC[C@]3(C)C(=CCC4[C@@]5(C)C[C@@H](O)[C@H](O)[C@@](C)(CO)C5CC[C@]43C)C2C1 (stereo partly specified)
- Potency [2]: inactive

Structure (SMILES): CS(=O)(=O)c1ccccc1N1CCN(c2nc3c(c(=O)[nH]2)CSCC3)CC1
- Potency [2]: inactive

Structure (SMILES): C/C(=C\CCC(C)(C)O)CCO[C@@H]1O[C@H](CO[C@@H]2O[C@@H](C)[C@H](O)[C@@H](O)[C@H]2O)[C@@H](O)[C@H](O)[C@H]1O
- Potency [2]: inactive

Structure (SMILES): CC1=CC(=O)CC(C)(C)C1CCC(C)O[C@@H]1O[C@H](CO)[C@@H](O)[C@H](O)[C@H]1O (stereo partly specified)
- Potency [2]: inactive
